Data on 24 molecules can be found in PubChem BioAssay (EPA / NIEHS).

Each structure is given as a SMILES string. The source made the active and inactive calls. Rule for the calls: active = hit-call score of the fitted dose curve at least 0.9, where 1 is the maximum; inactive = score below 0.9.

A short description of one assay: BSK_4H_SRB: Viability Assessment in the BioMAP Diversity Plus: 4H Assay (AID 2283027).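 For AC50: curves fitted both ways versus DMSO so AC50 may be loss or gain.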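 Note: cells exposed to compound for 24 h before staining.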 As to conditions: primary human endothelial cells (HUVEC). In outline: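 Human umbilical vein endothelial cells, 24 h after chemical dosing; total protein measured by 0.1% sulforhodamine B staining after 10% TCA fixation, read at 560 nm. Bidirectional fitting against DMSO.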
In general, AC50 refers to the concentration at which the activity in the assay is half-maximal. For `NC(=O)c1nc(-c2cccc(-c3cc(F)ccc3OCC(F)(F)C(F)(F)F)c2)n[nH]1`, the half-maximal activity concentration (AC50) is 35.2 µM (active). Same read-out and setting: the value for `Cc1c2ccccc2c(C)c2c1ccc1ccccc12` was 18.8 µM (active). Same read-out and setting: the value for `CCCCCCCCCCCC[N+](C)(C)C` was 26.9 µM (active). Turning to `O=CCCCC=O`, the outcome was inactive. Same read-out and setting: the value for `CC[C@H](NC(=O)c1cc(F)ccc1NS(=O)(=O)c1cccc2cccnc12)c1ccccc1` was “inactive”. In the case of `CCN(CC)C(=O)c1cc(S(=O)(=O)Cc2ccccc2)c(N2CCC(c3ccccc3)CC2)cc1N(CC)CCN(C)C`, the AC50 is 19.2 µM (active). With `O=C1O[C@H]([C@@H](O)CO)C(O)=C1O`, the result was inactive.

Regarding `Cc1cn([C@H]2C[C@H](N=[N+]=[N-])[C@@H](CO)O2)c(=O)[nH]c1=O`, the result was inactive. `CC(=O)N1CCN(c2ccc(OC[C@H]3CO[C@](Cn4ccnc4)(c4ccc(Cl)cc4Cl)O3)cc2)CC1`: the AC50 is 29.6 µM (active). Same read-out and setting: the same measure for `CN(C)C(=O)C1(N2CCCCC2)CCN(CC[C@@]2(c3ccc(Cl)c(Cl)c3)CN(C(=O)c3ccccc3)CCO2)CC1`: 18.9 µM (active).

For `O=C(O)c1ccccc1C(=O)OCc1ccccc1`, the result was inactive. Still for that read-out and setting: the value for `CCCC(=O)OCCC(C)C` was “inactive”. Regarding `CN(C[C@@H](CC[N+]12CCC(C3CCCCC3)(CC1)CC2)c1ccc(Cl)c(Cl)c1)C(=O)c1cc(C(F)(F)F)cc(C(F)(F)F)c1`, the half-maximal activity concentration (AC50) was 16.5 µM (active). Turning to `CCN(Cc1cccc(S(=O)(=O)O)c1)c1ccc(C(=C2C=CC(=[N+](CC)Cc3cccc(S(=O)(=O)O)c3)C=C2)c2ccccc2S(=O)(=O)[O-])cc1`, the outcome was inactive.

A short description of a further assay: BSK_BE3C_SRB: Viability Assessment in the BioMAP Diversity Plus: BE3C Assay (AID 2283028).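 For AC50: fitted both ways so AC50 may mark signal gain or loss versus DMSO.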 The conditions noted are these: primary human bronchial epithelial cells. In outline:
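Human bronchial epithelial primary cells in confluent culture, 24 h after chemical dosing; total protein by 0.1% SRB staining after 10% TCA fixation, read at 560 nm. Bidirectional fitting versus DMSO baseline.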
`Cc1cccc2ccccc12`: the outcome was inactive. On the same count and under the same terms, the same measure for `CCO[Si](CCCNC(N)=O)(OCC)OCC`: “inactive”. As to `Clc1ccccc1C(c1ccccc1)(c1ccccc1)n1ccnc1`, the concentration at half-maximal activity (AC50) is 8.78 µM (active). As for `c1ccc2n[nH]nc2c1`, the outcome was inactive. Still for that read-out and setting: the value for `Cc1c2ccccc2c(C)c2c1ccc1ccccc12` was “inactive”.

On to `O=C=NCCCCCCN=C=O`, for which the outcome was inactive. On the same count and under the same terms, the same measure for `Cc1oc2c(NC(=O)c3c(Cl)cccc3Cl)cccc2c1C(C)(C)O`: “inactive”. Regarding `O=CCCCC=O`, the outcome was inactive.

On to `O=C1O[C@H]([C@@H](O)CO)C(O)=C1O`, for which the outcome was inactive. Same read-out and setting: the value for `CN1C(=O)CC[C@H]1c1cccnc1` was “inactive”; that for `O=c1ccc2ccccc2o1` was “inactive”. On to `COc1cc(C(=O)NC2CCN(C)CC2)ccc1Nc1ncc2c(n1)N(C1CCCC1)CC(F)(F)C(=O)N2C`, for which the AC50 is 28.2 µM (active).

On to `CC/C(=C(/CC)c1ccc(O)cc1)c1ccc(O)cc1`, for which the AC50 was 33.6 µM (active). For `O=C(O)c1ccccc1C(=O)OCc1ccccc1`, the result was inactive. Still for that read-out and setting: the value for `CCCC(=O)OCCC(C)C` was “inactive”.
